Compound activity from PubChem.
Shown are actives, neighbours in structure and some others; about 21% of the full set was active somewhere.
SARS PLP yeast = SARS-CoV PLP inhibition in yeast | S. cerevisiae expressing SARS-CoV PLpro, growth rescue | Potency, µM (titrated, usually from 32.9 µM), inactives show at the highest dose activity, positive = growth rescue, usual class: activators | hit rate 0.19% among 330,000; note: potency is the fitted concentration of half-maximal effect; 0% is about no effect; nearly all actives have a fitted effect of over 55% in size
Pf growth 96h = P. falciparum growth inhibition at 96 hours; Potency, µM (highest dose often 28.7 µM), inactives show at the highest dose activity change, negative = inhibition, usual class: inhibitors; hit rate 6.9% among 320,000; P. falciparum luciferase reporter growth, 96 h; active = well fitted inhibition curve with a large enough effect; inconclusive = small, poorly fitted or top-dose-only effect, or another doubt; inactive = no such curve, though single readings can be large or run the other way; note: potency is the fitted concentration of half-maximal effect; % is set by controls: 0 for no effect and ±100 for the full control effect
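Delayed-death screen, second-generation endpoint: infected erythrocytes, 2% hematocrit, 0.05% parasitemia final; 96 hours at 37 C, 5% CO2; luciferase detection reagent; luminescence decrease equals reduced growth.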
Shiga inhibitor = inhibitors of Shiga toxin in Vero cells | Vero cells, Shiga toxin protein synthesis inhibition reporter | inhibition, % at 38.7 µM | hit rate 9.2% among 290,000 | AID 2315; in the data active = inhibition mostly above about 28%, no sharp cut-off; inactive = mostly below about 43%; note: 0% is about no effect
NS1 function inh = influenza NS1 inhibition; Potency, µM (series often up to 46.1 µM), without a hit: at the highest dose activity, positive = more growth; hit rate 0.4% among 270,000; AID 2326; note: potency is the fitted concentration of half-maximal effect; actives are rising curves; nearly all actives have a fitted effect of over 50% in size
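A cell-based growth assay was used: compounds that relieve NS1-induced slow growth of budding yeast raise OD600. Assay medium was yeast nitrogen base with ammonium sulphate and -URA supplement, pH 6.0, with 2% galactose.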
CHX counter = affects cycloheximide protein synthesis inhibition readout, counter-screen | cell reporter, cycloheximide protein synthesis inhibition counterscreen | hit rate 12% among 300,000 | max response, %; in the data active = max response mostly above about 13%, no sharp cut-off; inactive = mostly below about 14%; note: read at 38.3 µM for the half of the compounds with a filed dose; 0% is about no effect
Pf growth 48h = P. falciparum growth inhibition at 48 hours (one generation) | P. falciparum luciferase growth in erythrocytes, 48 h | Potency, µM (series often up to 28.7 µM), without a hit: top-dose activity change, negative = inhibition, actives largely listed as inhibitors | hit rate 5.9% among 310,000 | AID 504832; active = well fitted inhibition curve with a large enough effect; inconclusive = small, poorly fitted or top-dose-only effect, or another doubt; inactive = no such curve, though single readings can be large or run the other way; note: potency is the fitted concentration of half-maximal effect; % is set by controls: 0 for no effect and ±100 for the full control effect
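Erythrocytes infected with P. falciparum carrying an integrated firefly luciferase reporter (2% hematocrit, 0.1% parasitemia final) were exposed to compounds in RPMI 1640 with 0.5% Albumax at 37 C, 5% CO2. Growth inhibition was scored as reduced luminescence.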
Flu NS1 inh = validation of influenza NS1 protein function inhibitors; activity change, negative = inhibition, % at 32.9 µM; influenza NS1 function cell assay, 15-point titration; shares compounds with NS1 function inh; 1,400 tested, under 10 active; note: 0% is about no effect
The depositor's hits bear a star; ? = inconclusive; / = no result given; ! = a repeat was not active; [ ] = dose if it differs, or a comment. Unless noted, calls come from the whole dose curve.

SMILES	SARS PLP yeast	Pf growth 96h	Shiga inhibitor	NS1 function inh	CHX counter	Pf growth 48h	Flu NS1 inh
CS(=O)(=O)c1ccc(C(=O)OCC(=O)Nc2cccnc2Cl)cc1[N+](=O)[O-]	9.7%	/	/	/	/	/	/
CCCn1c(SCC(=O)Nc2sc(C)c(C)c2C#N)nnc1C(C)C	2.8%	6.1%	-17.7	8.91µM*	8.1	?	-19.8
COc1cccc(-n2c(C)cc(/C=C3\C(=N)N4N=C(CC(=O)N5CCOCC5)SC4=NC3=O)c2C)c1	2.4%	-16.2%	1.6	2.3%	-5.1	12.6%	/
CCOc1ccc(CN2CCC(n3nccc3NC(=O)CCCc3ccccc3)CC2)cc1	0.1%	-19.6%	-3.8	-14.4%	6.9	?	/
COc1ccccc1C1N(c2ccc(Cl)cc2)C(=O)C2CCCN21 (stereo not drawn)	14.9%	40.9%	-7.3	11.2µM*	5.3	-28.8%	-21.3
CNC(=O)COc1coc(CN2CCN(c3ccc(F)cc3)CC2)cc1=O	-1.8%	?	1.0	1.0%	1.9	18.0%	/
CCOC(=O)CSc1ccc(-c2nc3ccccc3[nH]2)cn1	-1.9%	/	33.8	-101.7%	19.2	7.8%	/
CC(=O)Nc1ccc(NS(=O)(=O)c2cc(-c3cnc(C4CC4)o3)ccc2C)cc1	3.4%	-1.6%	-1.1	-6.6%	-2.4	?	/
CCOC(=O)C1CCN(c2ncnc3c2cnn3-c2ccc(OC)cc2)CC1	-2.5%	0.0%	-10.9	-4.6%	-1.1	42.6%	/
COc1ccc(C2N(c3ccc(F)cc3)C(=O)C3CCCN32)cc1 (stereo not drawn)	4.5%	-29.5%	29.8	1.12µM*	-1.4	/	3.4
O=C(NNC(=S)Nc1cccc(C(F)(F)F)c1)c1ccc(Cl)cc1Cl	-14.7%	39.7%	7.0	-45.1%	-2.0	26.4%	/
CCC(C)NC(=O)c1cc(CC(C)C)on1 (stereo not drawn)	-12.0%	11.7µM*	59.3*	?	49.1*	41.0%	-17.1
Cc1cc(-c2csc(NC(=O)c3ccc(=O)n(C)n3)n2)c(C)n1CC1CCCO1 (stereo not drawn)	-4.0%	7.38µM*	-7.1	20µM*	-1.9	?	12.5
O=c1cc(O)nc2n1CCCS2	6.2%	64.1%	-23.3	7.94µM*	-2.8	41.1%	1.4
Cn1c(N)c(C(=O)COC(=O)c2ccc(S(=O)(=O)N3CCCCC3)cc2)c(=O)n(C)c1=O	-3.8%	-5.6%	19.2	/	-1.2	37.9%	/
S=C(NC1CC2CCC1C2)N1CCN(c2cccc(Cl)c2)CC1 (stereo not drawn)	-3.6%	0.0%	-6.0	/	0.2	0.0%	/
CCCCc1nc2ccn(CC(=O)N(C)C)c(=O)c2n1Cc1ccc(-c2ccccc2-c2nn[nH]n2)cc1	/	/	9.7	/	1.8	/	/
CN(c1ccccc1)S(=O)(=O)c1ccc(C(=O)N2CCCC(C(F)(F)F)C2)cc1 (stereo not drawn)	2.4%	-14.1%	18.8	1.7%	5.3	-13.3%	/
CCN1CCCC1CN(Cc1cc2cc(C)ccc2[nH]c1=O)C(=O)Nc1ccccc1OC (stereo not drawn)	5.3%	?	-16.7	11.2µM*	2.0	?	-5.5
CNC(=O)CN(c1ccc(Oc2ccccc2)cc1)S(=O)(=O)c1ccc(C)cc1	-7.9%	0.3%	-19.6	-11.5%	-4.1	-20.3%	/
CN(C(=O)COC(=O)c1cccc(S(=O)(=O)N2CCCCC2)c1)C1CCS(=O)(=O)C1 (stereo not drawn)	/	2.2%	/	/	/	2.7%	/
COC(=O)c1c(NC(=O)CN2CCCC(C)C2)c2c(C)cccc2n1C (stereo not drawn)	10.5%	/	-20.0	5.01µM*	-2.3	/	-18.9
CCCCNC(=S)NCc1ccc2[nH]c(C)cc2c1	25.2%	1.3%	-3.2	1.41µM*	4.3	-13.7%	-6.0
CN(/N=C\c1ccc(O)c(O)c1)c1nc(-c2ccccc2)cc(-c2ccccc2)n1	-53.0%	?	11.1	8.91µM*	6.6	10.4µM*	?
Cc1ccccc1OCC(=O)N(CC(C)C)c1c(N)n(CC(C)C)c(=O)[nH]c1=O	0.1%	?	-4.0	0.7%	9.2	-2.6%	/
SMILES	SARS PLP yeast	Pf growth 96h	Shiga inhibitor	NS1 function inh	CHX counter	Pf growth 48h	Flu NS1 inh
C/C(=N\Nc1nc2ccc(Cl)cc2o1)c1ccccc1	-1.8%	-20.8%	73.5*	8.91µM*	26.7*	2.3%	?
COc1ccc(COc2cc(-c3cccc(OC)c3)nc3ccc(NC(=O)c4ccc(N(C)C)cc4)cc23)cc1	6.2%	2.94µM*	-4.8	10µM*	1.2	2.33µM*	?
N#CC1=C(S)N=C(N)C(c2nc(-c3ccccc3)cs2)C12CCCCC2 (stereo not drawn)	10.7%	10.9%	11.0	11.2µM*	15.9	/	18.3
O=C(CCCn1c(=O)c2ccccc2n(CC(=O)NCc2ccco2)c1=O)NCc1ccco1	0.3%	38.0%	-3.9	7.9%	1.3	-5.3%	/
O=C(CSc1ccc(Cl)cc1)NC1=NN(c2ccccc2)C(=O)C1	-1.0%	0.0%	-2.7	11.2µM*	1.2	-5.8%	24.2
Cc1cc(CNC(=O)[C@]2(C(F)(F)F)C[C@H](CCC3CCCCC3)CCCO2)nn1C	/	/	12.0	/	7.3	/	/
CCOc1ccccc1NC(=S)N1CCC(c2nc3ccccc3o2)CC1	22.8%	?	-7.8	8.2%	-2.7	1.0%	/
Nc1ccn(Cc2ccc(F)cc2)n1	-0.8%	3.6%	-19.6	?	5.5	11.0%	/
CCOC(=O)C(CC)n1cnc2c(nnn2-c2ccc(F)cc2)c1=O (stereo not drawn)	1.8%	26.1%	13.2	-10.0%	-3.2	4.8%	/
CN(Cc1ccccc1)c1ccc(C(CC(N)=O)NC(=O)c2ccc(Br)cc2)cc1[N+](=O)[O-] (stereo not drawn)	-1.7%	-8.2%	11.9	5.01µM*	-1.1	?	?
COc1ccc(COc2cc(-c3cccc(OC)c3)nc3ccc(N)cc23)cc1	3.2%	5.86µM*	61.2*!	4.47µM*	37.2*!	14.7µM*	-4.4
Cc1c(/C=N/NC(=O)c2ccc(O)cc2)c2ccccn2c1C(=O)c1ccc(F)cc1	15.5%	?	9.4	8.91µM*	1.1	4.15µM*	-7.8
Cc1cc(C)n(S(=O)(=O)c2cc(C(=O)O)c(Cl)cc2Cl)n1	9.8%	/	-9.1	?	0.4	0.1%	9.6
S=C(NCCN1CCOCC1)N/N=C/c1c2ccccc2cc2ccccc12	-6.2%	/	21.9	1.3%	13.4	-15.9%	/
O=C(N/N=C/c1cccc(O)c1)c1ccc(COc2ccccc2Br)cc1	-6.7%	?	25.4	?	9.6	3.6%	?
N#CC1=C(N)NC(SCC(=O)O)=C(C#N)C12CCCC2	11.1%	96.5%[5.75 µM]	21.9	2.24µM*	3.0	-13.9%	0.2
Nc1ccccc1SC1CC(=O)N(Cc2ccccc2)C1=O (stereo not drawn)	2.0%	-15.3%	-12.2	/	-4.4	13.7%	/
O=C(NC(=S)Nc1ccccn1)c1cc(-c2ccccc2)nc2ccccc12	7.5%	-28.3%	33.1	60.3%	0.4	23.2%	/
COc1ccc(NC(=O)c2cc(S(=O)(=O)N3CCCC3)ccc2C)cn1	-0.2%	14.6%	/	/	/	-17.4%	/
